A word on the AC50: it is the concentration giving half of the maximal activity seen.

Records with an inconclusive call do not appear. Active and inactive are the calls of the source. How the source made its calls: active means hit-call score of the fitted dose curve at least 0.9, where 1 is the maximum; inconclusive means response in the unintended direction; inactive means score below 0.9.

The record followed here is PubChem BioAssay (EPA / NIEHS).

The assay in a line: CCTE_Simmons_MITO_viability: CellTiter-Glo Viability Assessment for CCTE's HepG2 Seahorse XF Respirometric Screening Assay [post-hoc], Simmons Lab (AID 2284007).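 On AC50: cells exposed to chemical for 90 min before the ATP read; actives lower ATP signal relative to DMSO baseline meaning reduced viability.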 The protocol:
CCTE_Simmons_MITO is cell-based, respirometric assay using HepG2 cells and a Seahorse XF Analyzer to measure oxygen consumption rates over four temporal phases spanning a total of 72 minutes: pre-injection (pre-treatment), basal (following test compound injection), maximal (following FCCP uncoupler injection), and inhibited (following rotenone/antimycin A injection)CCTE_Simmons_MITO_viability is one of 4 assay components measured from the CCTE_Simmons_MITO assay. It is designed to make measurements of ATP content, a form of viability reporter, as detected with bioluminescence signals by Luciferase-coupled ATP quantitation technology. Data from the assay component CCTE_Simmons_MITO_viability was analyzed at the endpoint, CCTE_Simmons_MITO_viability, in the positive analysis fitting direction relative to DMSO as the negative control and baseline of activity. Using a type of viability reporter, measures of ATP content for loss-of-signal activity can be used to understand the viability. To generalize the intended target to other relatable targets, this assay endpoint is annotated to the cell cycle intended target family, where the subfamily is cytotoxicity.
Test chemicals were administered as a titrated series of 7 concentrations from 125 nM up to 100 uM [final] for 90 minutes prior to single endpoint detection. Three biological replicates of technical singles were run for every chemical concentration tested. Dimethylsulfoxide [DMSO] was used as the vehicle control. Dichlone [DCNQ] was used as the positive control and was administered as a titrated series of 8 concentrations from 10 nM up to 100 uM [final].
Turning to `CCSC(=O)N(CC)C1CCCCC1`, the compound was called inactive. With `CO/C=C(/C(=O)OC)c1ccccc1COc1cccc(C(F)(F)F)n1`, the call was inactive. On the same count and under the same terms, the entry for `O=C(O)C(F)(F)C(F)(F)C(F)(F)C(F)(F)C(F)(F)C(F)(F)C(F)(F)C(F)(F)F` is “inactive”. The same measure, in the same setting: the entry for `CC(c1ccc(O)cc1)(c1ccc(O)cc1)c1ccc(O)cc1` is “inactive”; for `CC(C)(c1ccccc1)c1ccc(O)cc1` it is “inactive”; for `N#Cc1ccc(N(CC(N)=O)CC(F)(F)F)cc1C(F)(F)F` it is “inactive”. On the same count and under the same terms, the entry for `O=C(O)C(F)(F)C(F)(F)C(F)(F)C(F)(F)C(F)(F)C(F)(F)C(F)(F)C(F)(F)C(F)(F)F` is “inactive”; for `C[C@]12CCC(=O)C=C1CC[C@@H]1[C@@H]2CC[C@]2(C)C(=O)CC[C@@H]12` it is “inactive”; for `NS(=O)(=O)C(F)(F)C(F)(F)C(F)(F)C(F)(F)C(F)(F)C(F)(F)C(F)(F)C(F)(F)F` it is “inactive”. For the compound `CCCCCCCCCC[N+](C)(C)CCCCCCCCCC`, the concentration at half-maximal activity (AC50) was 28 µM (active).

`COc1ccc(O)c(C(C)(C)C)c1`: the result was inactive. Turning to `Oc1c(Cl)c(Cl)c(Cl)c(Cl)c1Cl`, the concentration at half-maximal activity (AC50) was 6.35 µM (active).

Regarding `CC(C)(O)C(=O)Nc1ccc([N+](=O)[O-])c(C(F)(F)F)c1`, the call was inactive. `CCC(C)c1cc([N+](=O)[O-])cc([N+](=O)[O-])c1O` (centres undefined): the AC50 was 2.91 µM (active).
